The list is not random: actives were taken first. Their share in the collection is about 1.1%.
HTR5A inv ag – inverse agonist of human HTR5A in OPRM1-OPRD1 counter-screen. actives 0.083% (n = 340,000). HTR5A cell line, luminescence, inverse agonism. inhibition, % at 9.3 µM. P47898; in the data active = inhibition mostly above about 23%, no sharp cut-off; inactive = mostly below about 18%
OPRM1-OPRD1 inv – inverse agonist of human OPRM1-OPRD1 heterodimerization; actives 0.21% (n = 340,000); cell-based MOR-DOR heterodimer luminescence, inverse agonism; AID 504357; inhibition, % at 9.3 µM; P35372+P41143; in the data active = inhibition above about 22%, passing the limit was not always enough
Target sequence (P35372 whole entry, looked up): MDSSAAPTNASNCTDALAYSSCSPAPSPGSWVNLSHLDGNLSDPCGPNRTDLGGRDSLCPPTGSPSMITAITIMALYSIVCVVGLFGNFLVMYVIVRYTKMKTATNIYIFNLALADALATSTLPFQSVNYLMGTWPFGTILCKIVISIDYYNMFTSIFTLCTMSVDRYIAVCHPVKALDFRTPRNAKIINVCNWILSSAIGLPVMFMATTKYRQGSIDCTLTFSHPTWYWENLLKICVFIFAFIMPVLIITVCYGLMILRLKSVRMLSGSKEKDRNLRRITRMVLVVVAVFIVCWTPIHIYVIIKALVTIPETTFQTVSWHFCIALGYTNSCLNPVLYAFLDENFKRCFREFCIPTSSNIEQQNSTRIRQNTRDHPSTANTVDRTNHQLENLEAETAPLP
Target sequence (P41143 whole entry, looked up): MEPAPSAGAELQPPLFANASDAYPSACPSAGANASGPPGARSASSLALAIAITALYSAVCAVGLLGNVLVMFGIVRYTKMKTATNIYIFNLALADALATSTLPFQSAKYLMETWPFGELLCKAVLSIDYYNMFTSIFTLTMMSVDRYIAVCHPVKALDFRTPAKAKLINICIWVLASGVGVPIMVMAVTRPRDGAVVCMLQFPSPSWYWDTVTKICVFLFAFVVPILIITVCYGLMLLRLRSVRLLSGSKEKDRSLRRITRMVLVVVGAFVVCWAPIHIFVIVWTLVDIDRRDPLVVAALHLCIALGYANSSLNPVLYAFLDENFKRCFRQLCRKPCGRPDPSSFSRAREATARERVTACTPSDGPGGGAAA
MOR-DOR ag-1 – agonists of human mu-delta opioid receptor heterodimerization. AID 504326. cells, OPRM1-OPRD1 heterodimerization, luminescence. actives 0.3% (n = 340,000). activation, % at 9.3 µM. P35372+P41143
HTR5A ag – counter-screen for OPRM1-OPRD1 agonists: human HTR5A agonism. AID 504692. activation, % at 9.3 µM. P47898. HTR5A agonist assay, luminescence, cell-based. actives 0.61% (n = 340,000); in the data active = activation mostly above about 9.5%, no sharp cut-off; inactive = mostly below about 7.6%
MOR-DOR ag-2 – promotes OPRM1-OPRD1 heterodimerization in HTR5A counter-screen; AID 504913; actives 13% (n = 800); U2OS counter-screen cells, complementation luminescence, 3 h; activation, % at 9.3 µM; shares compounds with HTR5A ag
HTR5A ag confirm – HTR5A (human) agonism, confirmation; shares compounds with HTR5A ag; HTR5A agonist cell assay, luminescence; activation, % at 9.3 µM; actives 17% (n = 800); AID 504915; in the data active = activation above about 17%
A number is an active result; – = inactive; · = no result shown. Rule as the data show it, unless noted: active = activation above about 18%; inactive = the rest.

SMILES	HTR5A inv ag	OPRM1-OPRD1 inv	MOR-DOR ag-1	HTR5A ag	MOR-DOR ag-2	HTR5A ag confirm
Cc1cccc(CSc2nc3c(cc2C#N)CN(C)CC3)c1	–	–	–	20	–	–
CN1CCc2nc(SCc3ccccc3Br)c(C#N)cc2C1	–	–	–	–	·	·
O=C(CCC(=O)N1C[C@H]2C[C@@H](C1)c1cccc(=O)n1C2)NCc1ccc(F)cc1	–	–	–	–	·	·
CN1CC=C(c2c[nH]c3ccccc23)CC1	–	–	–	23	–	–
CN1C[C@H](CO)C=C2c3cccc4[nH]cc(c34)C[C@H]21	–	–	–	60	–	–

Screening results deposited in PubChem BioAssay by The Scripps Research Institute Molecular Screening Center.
